Assay [1] in a line: qHTS for differential inhibitors of proliferation of Plasmodium falciparum line 3D7 (AID 1876). Note: potency is the fitted concentration of half-maximal effect. In general terms: Quantitative high-throughput screening tests each substance at several concentrations.
The nature of assay [2]: qHTS for differential inhibitors of proliferation of Plasmodium falciparum line W2 (AID 1883).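 Note: parasites grown with compound for 72 h before lysis and staining.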 Note: potency is the fitted concentration of half-maximal effect. The following applies: Potency: Plasmodium falciparum W2 proliferation inhibition.
Assay [3] in a line: qHTS for differential inhibitors of proliferation of Plasmodium falciparum line HB3 (AID 1886).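 Note: parasites grown with compound for 72 h before SYBR Green readout.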 Note: potency is the fitted concentration of half-maximal effect. The following applies: Potency: Plasmodium falciparum HB3 proliferation inhibition.
Assay [4] has as its target Ferritin light chain (Equus caballus) (UniProt P02791). The assay can be described thus: qHTS Validation Assay for Identification of Novel General Anesthetics (AID 2323). Note: series mostly up to about 77 µM. The essentials:
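Fluorescence at 535 nm (excitation 380 nm) reported loss of 1-AMA binding to horse-spleen apoferritin (10 uM) in PBS with 50% saturated 1-aminoanthracene, after 10 min room-temperature incubation with compound; values from Hill fits of normalized response.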

Assay [5] in a line: Quantitative high throughput screen for delayed death inhibitors of the malarial parasite plastid, 48 hour incubation (AID 488752). Note: nearly all actives have a fitted effect of over 65% in size. Note: potency is the fitted concentration of half-maximal effect. Put shortly: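 Readout is firefly luciferase luminescence from a reporter integrated into the parasite genome, with lower signal taken as inhibited growth. Infected red cells (0.1% parasitemia, 2% hematocrit final) are cultured with compound for one 48 h cycle at 37 C.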

Assay [6] addresses Voltage-gated inwardly rectifying potassium channel KCNH2 (Homo sapiens) (UniProt Q12809). In words: qHTS Assay for Small Molecule Inhibitors of the Human hERG Channel Activity (AID 588834).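 Note: lower thallium flux fluorescence means stronger hERG block; nearly all actives have a fitted effect of over 50% in size.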 Note: potency is the fitted concentration of half-maximal effect. The essentials: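 hERG-BacMam U2OS, 2000 cells/well; 0.7X FluxOR loading 1 hr RT dark; cpd ~10 min 37 °C; stim buffer; FDSS fluorescence 2 min @ 1 s; AC50 Hill fit.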
For assay [7], the target named is Endonuclease 4 (Escherichia coli (strain K12)) (UniProt P0A6C1). The assay can be described thus: Counterscreen for APE1 Inhibitors: qHTS Validation Assay for Inhibitors of Endonuclease IV (AID 1708). The essentials: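 qHTS concentration-response format; LOPAC1280 tested under APE1-screen conditions. 2 nM enzyme, 15 min compound preincubation at RT, then 50 nM TAMRA/BHQ-2 abasic substrate; kinetic fluorescence read, three reads at 60 s intervals.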

Assay [8] in a line: qHTS for differential inhibitors of proliferation of Plasmodium falciparum line D10 (AID 1877).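 Note: parasites grown with compound for 72 h before DNA staining.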 Note: potency is the fitted concentration of half-maximal effect.
A short description of assay [9]: Quantitative high throughput screen for delayed death inhibitors of the malarial parasite plastid, 96 hour incubation (AID 488745). Note: nearly all actives have a fitted effect of over 70% in size. Note: potency is the fitted concentration of half-maximal effect. Put shortly:
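Infected erythrocytes were added to compound in Albumax-supplemented RPMI 1640 at 0.1% parasitemia and 2% hematocrit (final), incubated 96 h at 37 C under 5% CO2, then luciferase reagent was added and luminescence measured.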

Among the data in PubChem BioAssay (NCATS) are Potency values, retold here.

Inconclusive results are not listed. The source made the active and inactive calls. Calls come from the whole dose curve; as a rule, active = well fitted curve in the direction sought with a large enough effect; inconclusive = small, poorly fitted or top-dose-only effect, or another doubt; inactive = no such curve, though single readings can be large; an effect the other way counts as inactive or inconclusive.

Voltage-gated inwardly rectifying potassium channel KCNH2 (Homo sapiens), sequence (Q12809 whole entry, looked up): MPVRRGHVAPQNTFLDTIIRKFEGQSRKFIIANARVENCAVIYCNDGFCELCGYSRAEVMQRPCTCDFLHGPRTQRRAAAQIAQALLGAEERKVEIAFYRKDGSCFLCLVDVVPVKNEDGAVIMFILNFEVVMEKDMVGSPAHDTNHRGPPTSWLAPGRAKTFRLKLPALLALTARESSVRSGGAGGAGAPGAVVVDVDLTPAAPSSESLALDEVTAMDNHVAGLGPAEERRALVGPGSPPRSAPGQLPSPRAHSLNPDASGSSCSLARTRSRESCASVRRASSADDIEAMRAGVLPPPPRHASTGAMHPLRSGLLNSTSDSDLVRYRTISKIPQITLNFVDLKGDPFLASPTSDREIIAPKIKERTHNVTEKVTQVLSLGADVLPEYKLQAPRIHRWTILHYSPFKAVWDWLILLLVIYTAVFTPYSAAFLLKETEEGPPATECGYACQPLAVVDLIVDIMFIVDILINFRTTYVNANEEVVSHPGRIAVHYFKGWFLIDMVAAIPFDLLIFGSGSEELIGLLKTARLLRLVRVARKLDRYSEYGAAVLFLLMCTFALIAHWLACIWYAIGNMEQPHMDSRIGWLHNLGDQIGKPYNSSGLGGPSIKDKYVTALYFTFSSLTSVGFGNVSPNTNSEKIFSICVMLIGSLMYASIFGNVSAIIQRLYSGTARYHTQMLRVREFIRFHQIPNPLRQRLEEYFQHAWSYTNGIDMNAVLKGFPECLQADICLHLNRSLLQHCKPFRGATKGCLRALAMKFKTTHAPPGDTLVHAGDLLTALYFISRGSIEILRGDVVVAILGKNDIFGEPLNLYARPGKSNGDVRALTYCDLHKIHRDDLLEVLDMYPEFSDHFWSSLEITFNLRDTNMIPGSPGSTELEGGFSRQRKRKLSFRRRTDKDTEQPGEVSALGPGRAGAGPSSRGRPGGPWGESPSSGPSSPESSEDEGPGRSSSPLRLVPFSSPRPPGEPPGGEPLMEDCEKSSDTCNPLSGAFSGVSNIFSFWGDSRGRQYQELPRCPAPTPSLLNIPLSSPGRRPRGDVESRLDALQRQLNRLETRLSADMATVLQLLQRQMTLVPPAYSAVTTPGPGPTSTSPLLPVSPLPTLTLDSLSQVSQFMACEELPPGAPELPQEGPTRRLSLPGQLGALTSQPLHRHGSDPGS
Ferritin light chain (Equus caballus), sequence (P02791 2-175 limits assumed): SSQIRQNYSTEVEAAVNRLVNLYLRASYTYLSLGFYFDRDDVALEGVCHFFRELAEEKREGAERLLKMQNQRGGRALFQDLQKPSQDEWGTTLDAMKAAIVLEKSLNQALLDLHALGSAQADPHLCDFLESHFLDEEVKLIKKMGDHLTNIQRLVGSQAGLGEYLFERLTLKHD

Take `CCC(CO)NC(=O)[C@@H]1C=C2c3cccc4[nH]cc(c34)C[C@H]2N(C)C1` (stereo partly drawn): the Potency in [1] is 14.1 µM (active); in assay [2] it was 12.6 µM (active); in assay [3], 10 µM (active). Further, the Potency result in assay [4], in [5] and in assay [6] was “inactive” each time.
Regarding `NCC#Cc1ccccc1`, the Potency entry in assay [7], in [1], in assay [8], in [3], in [4] and in assay [9] was “inactive” in each case. Moreover, the Potency entry in assay [5] and in assay [6] was “inactive” throughout. In assay [2], the Potency is 12.6 µM (active).
Consider `C[C@]12CC[C@H]3[C@@H](CCC4C[C@H](O)CC[C@@]43C)[C@@H]1CC[C@@H]2O` (stereo partly drawn), for which the Potency entry in assay [7], in assay [1], in assay [8], in assay [2], in [3] and in assay [9] was “inactive” throughout. Further, the Potency entry in assay [5] and in assay [6] was “inactive” in each case.
Take `Oc1ccc2c3c1O[C@H]1[C@@H](O)CC[C@@]4(O)C(C2)N(CC2CCC2)CCC314` (stereo partly drawn): the Potency result in assay [7], in [1], in assay [8], in assay [3] and in [4] was “inactive” in each case. Also, the Potency in [6] was 5.01 µM (active).
With `N#CC(=Cc1ccc(O)c(O)c1)C(N)=S`, the Potency result in [7], in assay [8], in assay [9], in assay [5] and in assay [6] was “inactive” each time.
Turning to `Nc1ncnc2c1ncn2[C@@H]1O[C@H](COP(=O)(O)CP(=O)(O)OP(=O)(O)O)[C@H](O)[C@H]1O`, the Potency entry in assay [7], in assay [1], in assay [8], in assay [2], in assay [3] and in assay [4] was “inactive” each time. Moreover, the Potency entry in assay [9], in assay [5] and in assay [6] was “inactive” in each case.
On to `CCCN(CCC)C(=O)Cc1c(-c2ccc(Cl)cc2)nc2c(Cl)cc(Cl)cn12`, for which the Potency entry in assay [7], in assay [3], in [9], in [5] and in [6] was “inactive” each time.
As to `CCNC(=O)[C@H]1O[C@@H](n2cnc3c(N)ncnc32)[C@H](O)[C@H]1O`, the Potency result in [7], in assay [1], in assay [8], in assay [2], in assay [3] and in [4] was “inactive” each time. The Potency result in assay [9], in [5] and in assay [6] was “inactive” throughout.
For `CCCC[N+]1(C)C2CC(OC(=O)C(CO)c3ccccc3)CC1C1OC12` (stereo not drawn), the Potency result in assay [7], in assay [8], in [3], in assay [4], in assay [9] and in assay [5] was “inactive” throughout. The Potency entry in assay [6] is “inactive”.
`CCN1C[C@]2(C)CC[C@H](O)[C@@]34[C@@H]5C[C@@H]6[C@@H](OC)C[C@@](O)(C5[C@H]6O)[C@@H](C[C@@H]23)[C@@H]14`: the Potency result in assay [7], in assay [1], in [8], in assay [3], in assay [4] and in [9] was “inactive” each time. Further, the Potency entry in assay [6] was “inactive”.
For `CCCCN1C2CCC1CC(OC(c1ccc(F)cc1)c1ccc(F)cc1)C2` (stereo not drawn), the Potency entry in assay [7] was “inactive”. Moreover, the Potency was 0.891 µM (active) in assay [1]; 2.24 µM (active) in assay [8]; 0.631 µM (active) in assay [2]; 1 µM (active) in [3]; 1.85 µM (active) in [9]; 7.38 µM (active) in [5]. In addition, in assay [6], the Potency is 0.0891 µM (active).
Consider `CCCN1CCC[C@@H](c2cccc(C#N)c2)C1`, for which the Potency entry in assay [7], in assay [1], in assay [8], in [3], in assay [4] and in assay [9] was “inactive” each time. Also, the Potency result in assay [5] and in [6] was “inactive” in each case. Also, in assay [2], the Potency is 11.2 µM (active).
With `CC12CCC3C(CCC4=C(O)C(=O)CCC43C)C1CCC2=O` (stereo not drawn), the Potency entry in assay [7], in assay [1], in assay [8], in [4], in [9] and in assay [5] was “inactive” in each case. The Potency entry in [6] is “inactive”.
As for `NC(Cn1ccc(=O)[nH]c1=O)C(=O)O` (stereo not drawn), the Potency result in assay [7], in [1], in [8], in [2], in [3] and in [4] was “inactive” in each case. The Potency entry in [9], in [5] and in assay [6] was “inactive” in each case.
In the case of `CC1Cc2cc3c(cc2C(c2ccc(N)cc2)=NN1)OCO3` (stereo not drawn), the Potency result in [7], in assay [8], in assay [4], in assay [9] and in assay [5] was “inactive” in each case. The Potency in assay [2] is 2.24 µM (active).
On to `COc1ccc2c3c1O[C@H]1C(=O)CC[C@@]4(O)C(C2)N(CC2CC2)CCC314` (stereo partly drawn), for which the Potency result in assay [7], in assay [1], in assay [8], in assay [3], in assay [4] and in [9] was “inactive” in each case. Moreover, the Potency result in assay [5] was “inactive”. In addition, the Potency in assay [2] was 11.2 µM (active).
